Test results from PubChem BioAssay AID743129 (Broad Institute, 2013).
Potency and affinity values are given separately. Calls of active or inactive are those of the source.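 The calls were made as follows: active = cytotoxic compounds whose fitted half-maximal concentration is at most twice the highest valid tested dose; inconclusive = flat curve with 30 to 70% cell loss, or poor fit; inactive = the rest, including signal rising instead of falling.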

Experiment: viability loss in HepG2 hepatoma cells – cell-based, ATP luminescence, dry powder, set 2, cytotoxicity control, dose response (AID 743129)

Row | Compound | outcome
1 | CCOC(=O)c1c(-c2ccc(OC)cc2)csc1NC(=O)CN(C)CC(=O)N(C)C | inactive
2 | Cc1ccc(OCCn2cnc3ccccc32)cc1 | inactive
3 | Fc1ccccc1OCCn1c(=S)[nH]c2ccccc21 | inactive
4 | S=c1[nH]c2ccccc2n1CCOc1ccc(Cl)cc1 | inactive
5 | COC(=O)C1=C(C)N(Cc2ccc(Cl)cc2)C(=S)NC1c1ccc(Br)cc1 (stereo not drawn) | inactive
6 | Cc1ccc(OCCn2c(=S)[nH]c3ccccc32)c(C(C)C)c1 | inactive
7 | CCOC(=O)c1c(-c2ccc(F)cc2)csc1NC(=O)CN1CCN(CC)CC1 | inactive
8 | Cc1ccc2c(c1)[nH]c(=S)n2CCOc1ccccc1 | inactive
9 | S=c1[nH]c2ccccc2n1CCOc1ccccc1 | inactive
10 | O=c1[nH]c2ccccc2n1CCOc1ccccc1 | inactive
11 | COC(=O)C1=C(C)N(Cc2ccc(Br)cc2)C(=S)NC1c1ccc(F)cc1 (stereo not drawn) | inactive
12 | S=c1[nH]c2cccc(Cl)c2n1CCOc1ccccc1 | inactive
13 | CCOC(=O)c1c(-c2ccc(F)cc2)csc1NC(=O)CN1CCN(C)CC1 | inactive
14 | COC(=O)C1=C(C)N(Cc2ccc(Br)cc2)C(=S)NC1c1ccc(OC)cc1 (stereo not drawn) | inactive
15 | COC(=O)C1=C(C)N(Cc2ccccc2)C(=S)NC1c1ccc(Br)cc1 (stereo not drawn) | inactive
16 | Cc1ccc(OCCn2c(C)nc3ccccc32)cc1 | inactive
17 | c1ccc(OCCn2cnc3ccccc32)cc1 | inactive
18 | CCOc1ccc(OCCn2c(=S)[nH]c3ccccc32)cc1 | inactive
19 | Cc1ccccc1OCCn1c(=S)[nH]c2ccccc21 | inactive
20 | Fc1cccc2c1[nH]c(=S)n2CCOc1ccccc1 | inactive
21 | Cc1ccc(OCCn2c(=S)[nH]c3ccccc32)cc1 | inactive
22 | Cc1ccc(C(C)C)c(OCCn2c(=S)[nH]c3ccccc32)c1 | inactive
23 | Cc1cccc(OCCn2c(=S)[nH]c3cc(C(F)(F)F)ccc32)c1 | inactive
